The structures appear in SMILES notation. Where “and” joins values, the source holds several entries; their conditions need not be identical. Equal values may be shown once. The whole screen tested about 300,000 compounds, of which about 37,000 (12%) were called active. Shown is part of a subset that was picked to be rich in actives. A number with no mark means an inactive call. Cut-off read from the data, not from the text of the source: active = max response mostly above about 13% (no sharp cut-off); inactive = mostly below about 14%.

A short description of the assay: Cycloheximide Counterscreen for Small Molecule Inhibitors of Shiga Toxin. Note: read at 38.3 µM for the half of the compounds with a filed dose; 0% is about no effect. The note with it: cell reporter, cycloheximide protein synthesis inhibition counterscreen; active compounds read high.
Consider `Cc1cc(C)cc(NC(=S)NCCc2c[nH]c3ccccc23)c1`, for which the max response was -3.82%.
`C/C(=N\c1nc2ccccc2n1C)c1cc(Cl)ccc1O`: the max response is -3.14%.
For `Cc1nn(CC(=O)Nc2ccc3c(c2)nc(CN2CCCCC2)n3C)c(=O)c2ccccc12`, the max response was 9.68%.
On to `COc1ccc(/C=C/C(=O)Nc2ccc(C)cc2)cc1S(=O)(=O)N1CCOCC1`, for which the max response is 10.5%.
For `N#Cc1ccccc1NC(=O)c1ccc2c(c1)OCO2`, the max response is 24.8% (active).
Regarding `Cc1cc2nc(-c3ccc(NC(=O)c4cccnc4)cc3)oc2cc1C`, the max response was 32.1% (active).
On to `CCOC(=O)C1CCN(c2ccc(C(=O)O)cc2[N+](=O)[O-])CC1`, for which the max response was -2.89%.
Next, `CC(=O)N/C(=C/c1ccc(OC(F)F)cc1)C(=O)O`: 1.24%.
For the compound `Cc1cc(C)nc(NC(=O)C(C)N2C(=O)c3ccccc3C2=O)n1` (stereo not drawn), the max response was -0.537%.
Consider `Cc1cc(C)c2nc(NC(=O)c3ccc4c(c3)OCO4)sc2c1`, for which the max response is -3.86%.
With `CCCCNC(=O)CSc1nc2ccc(NC(=O)CSc3nnc(COc4ccccc4C)n3C)cc2s1`, the max response is 5.25%.
As for `COc1cc(OC)cc(C(=O)OCC(=O)Nc2sccc2C(N)=O)c1`, the max response was 16.2% (active).
As to `O=C(NCc1ccco1)/C(=C\c1cccc([N+](=O)[O-])c1)NC(=O)c1ccco1`, the max response is -3.43%.
Next, `CC(=O)OCC(NC(=O)C(Cc1ccccc1)NC(=O)OC(C)(C)C)C1OC(n2ccc(=O)[nH]c2=O)C(OC(C)=O)C1OC(C)=O` (stereo not drawn): 10.7%; `O=C(C[n+]1cc(Br)cc2ccccc21)c1ccc(F)cc1`: 3.72%; `CSc1ncccc1C(=O)Nc1ccc(C)cn1`: 9.66% (active).
Regarding `COC(=O)CSc1nccc(-c2cccs2)n1`, the max response is 17%.
As for `CN(C)c1ccc(C(CNC(=O)c2ccc(F)cc2)c2c[nH]c3ccccc23)cc1` (stereo not drawn), the max response was -1.36%.
`CCN(CC)C(=O)C(=O)c1cn(CC(=O)NCc2ccc3c(c2)OCO3)c2ccccc12`: the max response was -2.04%.
Take `N#C/C(=C/c1ccc(Cl)cc1)NC(=O)c1ccccc1`: the max response was 17.9%.
In the case of `CCCn1c(NC(=O)C23CC4CC(CC(O)(C4)C2)C3)nc2ccccc21`, the max response was -2.34%.
For the compound `O=C(Nc1ccccc1Cl)Nc1cccc2cccnc12`, the max response is 31.2% (active).
Next, `O=C(CSc1nnc(-c2cnccn2)n1Cc1ccco1)c1ccc(Cl)c(Cl)c1`: 0.777%.
For `CCOc1cccc(/C=N/NC(=S)NCCN2CCOCC2)c1O`, the max response was 9.08%.
For `O=C(NCc1ccccc1)C(=O)NCC1OCCN1S(=O)(=O)c1ccc(Br)cc1` (stereo not drawn), the max response was 9.31%.
Take `CC(=O)c1cccc(NC(=O)c2cc(C)nn2-c2ccccc2)c1`: the max response was 12.3% (active).
On to `CC(=O)c1ccc(S(=O)(=O)NCc2nnnn2-c2ccccc2)cc1`, for which the max response was -4.62%.
Turning to `CCCN1Cc2cccc(C(=O)Nc3ccc(S(=O)(=O)N4CCCCCC4)cc3)c2C1=O`, the max response is -1.84%.
Regarding `O=C1CC(C(F)(F)C(F)(F)C(F)(F)C(F)(F)F)=Nc2ccccc2N1`, the max response is 1.33%.
For the compound `Cc1cc(=O)oc2cc(NC(=O)C3CC(=O)N(Cc4ccccc4)C3)ccc12` (stereo not drawn), the max response was 5.63%.
On to `O=C(Nc1ccccc1)c1ccc2c(c1)OCCCO2`, for which the max response is 41.3% (active).
In the case of `O=C1N=C(N2CCOCC2)CS1`, the max response was 11.5%.
Consider `Cc1cc(C(=O)NNC(=O)CCC2CCCCC2)c(C)o1`, for which the max response was -7.16%.
On to `COc1ccc(CCNC(=O)c2nnc(CS(=O)(=O)c3ccccc3)o2)cc1OC`, for which the max response is -0.612%.
As for `Cc1cccc(C(=O)Nc2ccccc2N2CCN(c3ccc(F)cc3)CC2)c1`, the max response was -0.148%.
In the case of `Oc1ccc(/C=N/Nc2ccc(C(F)(F)F)cn2)cc1O`, the max response was 57.2% (active).
The figure for `NS(=O)(=O)c1cccc(NC(=O)COC(=O)/C=C/c2ccco2)c1` is 0.371%; for `N#CCOc1ccc(C2=NO[C@@H]3[C@@H]4C[C@@H]([C@H]5C(=O)N(c6ccc7c(c6)OCO7)C(=O)[C@@H]45)[C@H]23)cc1` it is -3.49%; for `O=C(NCC(=O)N1CCC2(CC1)NCCc1[nH]cnc12)c1ccc(Br)cc1` it is 1.26%.
On to `O=C(Nc1cnccn1)c1cccnc1`, for which the max response is -3.29%.
In the case of `COC(=O)c1cc2c(N)c(C(=O)c3ccc(Cl)cc3)sc2nc1C(OC)OC`, the max response is -3.14%.
For `O=C(Cc1c(F)cccc1Cl)N1CCN(C(=O)c2ccco2)CC1`, the max response was -3.56%.
The figure for `OCCC(O)CO` (stereo not drawn) is -4.13% and -5.85% and -2.71%; for `OC(COc1ccc(F)cc1Cl)CN1CCc2ccccc2C1` (stereo not drawn) it is -2.68%.
Consider `CCN(CC)S(=O)(=O)c1ccc(NC(=O)CN(c2cccc(F)c2)S(C)(=O)=O)cc1`, for which the max response is -1.18%.
As for `O=C(CN1C(=O)S/C(=C\c2ccccc2Cl)C1=O)NC1C=CS(=O)(=O)C1` (stereo not drawn), the max response was 1%.
With `O=C(CN1C(=O)NC(Cc2ccccc2)(Cc2ccccc2)C1=O)NCC1CCCCC1`, the max response was -2.12%.
Next, `O=C(NCc1ccccc1)C(c1ccccc1)N(C(=O)c1csnn1)c1ccc(F)cc1` (stereo not drawn): -4.47%; `Cc1cc(/C=N/Nc2ccc([N+](=O)[O-])cn2)c(C)n1-c1cccc(C(=O)O)c1`: 27.7% (active).
As to `COc1ccc(CC(=O)c2ccc(O)cc2O)cc1OC`, the max response is 12.9% (active).
The figure for `Cc1ccc(NNC(=O)c2cccs2)cc1Cl` is 9.69%; for `NC(N)=Nc1nc2ccc(Br)cc2c(=O)[nH]1` it is 1.64%.
With `Cc1ccc(-n2c(SCC(=O)Nc3ccc4c(c3)OCO4)nnc2-c2ccccn2)cc1`, the max response was -4.03%.
On to `COc1ccc(C(=O)COC(=O)COc2ccc(C)c(C)c2)cc1`, for which the max response is -1.99%.
On to `O=C(Nc1nnc(-c2ccccc2)o1)c1cc(-c2cccs2)nc2ccccc12`, for which the max response was -2.91%.
For the compound `C=CCn1c(=NC(=O)c2ccc(S(=O)(=O)N3CCCC3)cc2)sc2cc(NC(C)=O)ccc21`, the max response was -4.67%.
For the compound `COCCCNc1nc2c(-c3cccc(C)c3)nnn2c2ccc(Cl)cc12`, the max response is 11.5% (active).
On to `CCOC(=O)c1ccc(-n2c(CCC(=O)O)ccc2-c2ccccc2)cc1`, for which the max response is -3.35%.
As for `Cc1ccccc1NC(=O)C1CCN(C(=O)NC2CCCCC2)CC1`, the max response was -2.51%.
As to `Cc1ccc(NC(=O)Nc2ccc3oc(C)nc3c2)cc1`, the max response is 53.3% (active).
The figure for `COc1ccc(-c2csc3nc(-c4ccccc4F)oc(=O)c23)cc1OC` is -1.13%.
Take `Cc1cccc(-n2c(=O)c3c(C)c(C)sc3n(CC(N)=O)c2=O)c1`: the max response was -0.167%.
As to `COc1ccc(-c2noc(-c3ccc(C)cc3)n2)cc1`, the max response is 39.5% (active).
Regarding `Cc1ccc(-c2nc(COC(=O)c3c(C)noc3C)cs2)cc1`, the max response is 73.1% (active).
Next, `COc1cc(C(=S)N2CCOCC2)cc(OC)c1OC(=O)c1ccc([N+](=O)[O-])cc1[N+](=O)[O-]`: 3.8%; `COc1cc(C(=O)N[C@@H](C)C(=O)NCc2ccco2)cc(OC)c1OC`: -1.35%; `COC(=O)c1cc(NC(=O)c2cc(C(C)(C)C)nn2Cc2cccc(C)c2)ccc1N1CCOCC1`: -3.1%.
On to `Cc1ccc(CN2CCC(N3CCC(C(=O)NCC4CCCO4)CC3)CC2)o1` (stereo not drawn), for which the max response is 4.92%.
On to `O=C(CSc1nnc(-c2c[nH]c3ccccc23)n1-c1ccc(F)cc1)NCc1ccco1`, for which the max response was 11.7% (active).
On to `O=[N+]([O-])c1ccccc1/C=C/CN1CCCC(CO)C1` (stereo not drawn), for which the max response was -1.17%.
For the compound `O=C(Nc1ccccc1F)c1ccccc1-c1ccc(C(F)(F)F)cc1`, the max response is -2.22%.
On to `NS(=O)(=O)c1ccc(NC(=O)COC(=O)c2ccc(Cl)nc2)cc1`, for which the max response was -4.06%.
As to `O=C(N/N=C/c1ccc(OCc2ccccc2)cc1)c1ccc(O)cc1`, the max response was 18.7%.
Take `Cc1cc(NC(=O)c2cnn3cccnc23)n(-c2ccccc2)n1`: the max response is 0.387%.
Next, `O=C(NCc1cn2ccsc2n1)Nc1ccc(Cl)cc1`: 1.41%; `COc1ccccc1Nc1ncc(C(C)=O)c(C)n1`: 17% (active).
Regarding `O=C(CN1CCN(S(=O)(=O)c2ccc(F)cc2)CC1)NC1CC1`, the max response was 1.9%.
With `Cc1nnsc1C(=O)N/N=C/c1ccccc1Cl`, the max response is -0.513%.
As for `Cc1ccccc1-c1nc(C#N)c(NCc2ccco2)o1`, the max response was 8.49%.
Regarding `COc1ccc2c(c1)C=CC1(O2)N(CCO)c2ccccc2C1(C)C` (stereo not drawn), the max response was 26% (active).
`O=C(COC(=O)c1ccc2c(c1)OCCO2)NCc1ccccc1`: the max response is 10.5%.
Turning to `Cc1ccc(S(=O)(=O)N(C)C)cc1NC(=O)C1Cc2ccccc2CN1C(=O)c1ccco1` (stereo not drawn), the max response was -2.92%.
Next, `Cc1nn(-c2ccccc2)c2c1c(C)c(CCC(=O)NCC1CCCO1)c(=O)n2C` (stereo not drawn): -2.56%.
Take `CCCOc1cccc(C(=O)Nc2ccccc2C(=O)N2CCN(C)CC2)c1`: the max response is -0.829%.
As for `Cc1cc(C)nc(SC2CCCCC2NS(=O)(=O)c2ccc(Cl)cc2)n1` (stereo not drawn), the max response is -1.57%.
Turning to `NS(=O)(=O)c1ccc(CCNC(=O)c2ccc(Cl)cc2[N+](=O)[O-])cc1`, the max response was -2.71%.
The figure for `COc1cccc2sc(N(CCCN(C)C)C(=O)C(c3ccccc3)c3ccccc3)nc12` is -11.2%; for `Cc1ncn2cc(-c3ccc(Cl)cc3Cl)[nH]c(=O)c12` it is 8.02%; for `Nc1nc(NC(=O)/C=C/c2ccccc2)nn1-c1ccccc1` it is -0.981%.
As for `COc1ccccc1NC(=O)C1=C(C)NC(=O)NC1c1ccc(C)s1` (stereo not drawn), the max response is -3.68%.
Next, `Cc1cc(C)cc(N(CC(=O)NCCSCc2ccco2)S(C)(=O)=O)c1`: -3.57%; `O=C(CSc1cccc[n+]1[O-])c1ccc(Cl)cc1`: 16.8% (active).
Turning to `O=C(COc1ccccc1)N1CCc2ccccc2C1`, the max response was 28.7% (active).
Consider `CCN(c1ccc(NC(=O)COC(=O)CCc2nc3ccccc3n2-c2ccccc2)cc1)C(C)C`, for which the max response is 6.5%.
On to `O=C1CN(C(=O)c2ccccc2F)C(c2ccc(F)cc2)c2cc(F)ccc2N1` (stereo not drawn), for which the max response is -4.28%.
As for `CC(C)[C@H](NC(=O)N1CC(=O)Nc2ccccc21)C(=O)N[C@@H](Cc1c[nH]c2ccccc12)C(=O)O`, the max response is -2.21%.
With `O=C(/C=C\c1cn(-c2ccccc2)nc1-c1cccs1)N1CCOCC1`, the max response is 17.5% (active).
Regarding `Cc1cccc(N2CCN(c3ccc(C(N)=O)cc3[N+](=O)[O-])CC2)c1C`, the max response is -1.03%.
